This is a sample that favours compounds with a hit; in the whole collection about 19% have one here.
DT40 TDP1 no CPT – qHTS for Inhibitors of human tyrosyl-DNA phosphodiesterase 1 (TDP1): qHTS in cells in absence of CPT; DT40 Tdp1-/- hTDP1 cells, no CPT, ATP luminescence, 48 h; Potency, µM (titrated, usually from 46.2 µM), for the others: at the top dose activity change, negative = growth inhibition, actives largely listed as inhibitors; hit rate 15% among 420,000; AID 686978, 2013; note: potency is the fitted concentration of half-maximal effect; nearly all actives have a fitted effect of over 55% in size
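Growth kinetics read by CellTiter-Glo luminescence after ≥48 hr at 37 °C. Cells: DT40 Tdp1-/- stably carrying human TDP1, 400 per well, compound exposure in the absence of CPT (DMSO vehicle).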
IL-1B inflam inh – qHTS for Inhibitors of Inflammasome Signaling: IL-1-beta AlphaLISA Primary Screen; THP-1 LPS/ATP IL-1B secretion, AlphaLISA, 16 h; hits give low values; activity change, % at 57.5 µM; hit rate 4.7% among 360,000; AID 743279, 2014; in the data active = activity change below about -50%; inconclusive = mostly about -30% to -49%
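THP-1 cells pretreated 1 hr with compounds (up to 57.5 uM final), then stimulated with LPS (250 ng/mL final) plus ATP (1.25 mM final); secreted IL-1B measured by AlphaLISA after 16 hr, decreased signal indicating inhibition.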
HT1080NT lethal – qHTS for induction of synthetic lethality in tumor cells producing 2HG: qHTS for the HT-1080-NT fibrosarcoma cell line; HT-1080-NT fibrosarcoma viability, CellTiter-Glo ATP luminescence, 48 h; Potency, µM (top dose mostly 46.1 µM), inactives show top-dose activity, negative = less viability, hits mostly cytotoxic; hit rate 1.6% among 360,000;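 note: NT is the 2HG producing partner of a matched IDH1 knockdown line; potency is the fitted concentration of half-maximal effect; 0% = DMSO-treated cells and -100% = media-only wells without cells; nearly all actives have a fitted effect of over 55% in size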
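Viability by CellTiter-Glo luminescence after 48 h compound exposure at 37C of HT-1080-NT cells (750/well, RPMI, 5% FBS). % activity scaled between DMSO wells and medium-only wells, then curve-fitted and categorized by curve class.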
HT1080 IDH1KD tx – qHTS for induction of synthetic lethality in tumor cells producing 2HG: qHTS for the HT-1080-IDH1KD cell line; HT-1080 IDH1 knockdown viability, ATP luminescence, 48 h; Potency, µM (titrated, usually from 46.1 µM), for the others: at the highest dose activity, negative = toxicity, hits mostly cytotoxic; hit rate 2% among 360,000; AID 686971, 2013;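 note: potency is the fitted concentration of half-maximal effect; 0% = DMSO wells and -100% = cell-free medium wells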
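Knockdown cells (IDH1KD HT-1080) received compounds 2 h after plating at 750 cells/well and were kept 48 h at 37 °C in 5% FBS RPMI. A CellTiter-Glo luminescence read gave % activity for curve fitting.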
DT40 TDP1 CPT – qHTS for Inhibitors of human tyrosyl-DNA phosphodiesterase 1 (TDP1): qHTS in cells in presence of CPT | Potency, µM (doses to about 46.2 µM), inactives show at the top dose activity change, negative = growth inhibition, actives largely listed as inhibitors | hit rate 12% among 420,000 | AID 686979, 2013 | chicken DT40 Tdp1-/-;hTDP1 cells + 20 nM CPT, ATP luminescence, 48 h; note: potency is the fitted concentration of half-maximal effect; nearly all actives have a fitted effect of over 55% in size
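Chicken DT40 Tdp1-/- cells complemented with human TDP1, 400 cells/well, exposed to compounds plus 20 nM camptothecin for at least 48 h at 37 C; viability read as ATP content by CellTiter-Glo luminescence.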
uPA generation – qHTS for Inhibitors of Cell Surface uPA Generation. Potency, µM (series often up to 38.3 µM), without a hit: at the top dose activity change, negative = inhibition, usual class: inhibitors. cell surface uPA generation assay, qHTS. hit rate 0.31% among 330,000; active = well fitted inhibition curve with a large enough effect; inconclusive = small, poorly fitted or top-dose-only effect; inactive = no such curve, though single readings can be large or run the other way; tested in mouse RAW 264.7 cells; note: potency is the fitted concentration of half-maximal effect; nearly all actives have a fitted effect of over 55% in size
* = called active by the depositor; [ ] = remark or other dose. Unless noted, calls come from the whole dose curve; as a rule, active = well fitted curve in the direction sought with a large enough effect; inconclusive = small, poorly fitted or top-dose-only effect, or another doubt; inactive = no such curve, though single readings can be large; an effect the other way counts as inactive or inconclusive. Unless noted, % is set by controls: 0 for no effect and ±100 for the full control effect.

Results for O=C(COC(=O)Cc1ccc(S(=O)(=O)N2CCCCC2)s1)Nc1ccc2c(c1)OCO2 ?
DT40 TDP1 no CPT: 3%; IL-1B inflam inh: 5; HT1080NT lethal: 7%; HT1080 IDH1KD tx: -2%; DT40 TDP1 CPT: 5%; uPA generation: 4%

How did O=C1Nc2cc(Cl)ccc2Oc2cc(Oc3ccccc3)ccc21 do in these assays?
DT40 TDP1 no CPT: 21µM*; DT40 TDP1 CPT: inconclusive

Results for COc1ccc(Oc2ncc3nc(-c4cccs4)c(=O)n(CCC#N)c3n2)cc1 ?
DT40 TDP1 no CPT: -30%; DT40 TDP1 CPT: -33%

What do the screens show for `COc1cc(C)c(COc2ncnc3ccccc23)cc1OC`?
DT40 TDP1 no CPT: inconclusive; IL-1B inflam inh: 7; HT1080NT lethal: -5%; HT1080 IDH1KD tx: -1%; DT40 TDP1 CPT: inconclusive; uPA generation: -4%

How did CCOCCCNC(=O)NC(CCC(C)C)c1c(-n2cccc2)sc2c1CCN(C)C2 (configuration not stated) do in these assays?
DT40 TDP1 no CPT: 16µM*; DT40 TDP1 CPT: 16µM*

Results for O=C(CSCc1c(Cl)cccc1Cl)Nc1ccc2c(c1)OCO2 ?
DT40 TDP1 no CPT: 18µM*; IL-1B inflam inh: -22; HT1080NT lethal: -2%; HT1080 IDH1KD tx: 4%; DT40 TDP1 CPT: inconclusive; uPA generation: 0%

How did CCOC(=O)c1c(C)[nH]c(C)c1C(=O)COC(=O)c1ccc(Cl)c(S(=O)(=O)NCc2ccccc2)c1 do in these assays?
DT40 TDP1 no CPT: 23µM*; IL-1B inflam inh: 78; HT1080NT lethal: 18µM*; HT1080 IDH1KD tx: 23µM*; DT40 TDP1 CPT: 21µM*; uPA generation: -7%

What do the screens show for `Cc1ccc(-n2nc(C)c3c(C)c(CCC(=O)Nc4ccc(CN5CCCC5)cc4)c(C)nc32)cc1`?
DT40 TDP1 no CPT: 12µM*; IL-1B inflam inh: -86*; HT1080NT lethal: -9%; HT1080 IDH1KD tx: 15µM*; DT40 TDP1 CPT: inconclusive; uPA generation: -2%

How did C[C@@H]1CN([C@H](C)CO)C(=O)c2c(c3ccccc3n2C)-c2ccccc2CO[C@@H]1CN(C)S(=O)(=O)c1cccs1 do in these assays?
DT40 TDP1 no CPT: 21µM*; IL-1B inflam inh: 12; HT1080NT lethal: -18%; HT1080 IDH1KD tx: inconclusive; DT40 TDP1 CPT: inconclusive

Results for COc1ccc(C(=O)N2CCC3(CCCN(C(=O)Nc4cccc(F)c4)C3)CC2)cc1 ?
DT40 TDP1 no CPT: -16%; DT40 TDP1 CPT: 10%

What do the screens show for `COc1ccccc1NC(=S)NNC(=O)c1ccc(Cl)cc1Cl`?
DT40 TDP1 no CPT: inconclusive; IL-1B inflam inh: 14; HT1080NT lethal: 0%; HT1080 IDH1KD tx: -10%; DT40 TDP1 CPT: inconclusive; uPA generation: -2%

Results for COc1ccccc1C(=O)C1CCCN(C(=O)c2ccco2)C1 (configuration not stated) ?
DT40 TDP1 no CPT: -26%; IL-1B inflam inh: 28; HT1080NT lethal: 2%; HT1080 IDH1KD tx: 2%; DT40 TDP1 CPT: -26%; uPA generation: 1%

How did CCCCN1C(=O)c2ccc(C(=O)Nc3ccc(C)c(S(=O)(=O)N(C)C)c3)cc2C1=O do in these assays?
DT40 TDP1 no CPT: 16µM*; IL-1B inflam inh: -9; HT1080NT lethal: -12%; HT1080 IDH1KD tx: -12%; DT40 TDP1 CPT: inconclusive; uPA generation: -9%

Results for COCc1c(C(=O)N2CCCCC2c2cccnc2)cnn1-c1ncc2c(n1)-c1ccccc1CCC2 (configuration not stated) ?
DT40 TDP1 no CPT: inconclusive; DT40 TDP1 CPT: -12%[9.04 µM]

Results for COC(=O)C1=CN(CC2CCCO2)C=C(C(=O)OC)C1c1ccsc1 (configuration not stated) ?
DT40 TDP1 no CPT: 2%; IL-1B inflam inh: -10; HT1080NT lethal: -4%; HT1080 IDH1KD tx: 2%; DT40 TDP1 CPT: 12%; uPA generation: -5%

How did Cc1cc(C)c(OCC(=O)OCC(=O)N2CCCc3ccccc32)c(C)c1 do in these assays?
DT40 TDP1 no CPT: -11%; IL-1B inflam inh: 19; HT1080NT lethal: 13%; HT1080 IDH1KD tx: 8%; DT40 TDP1 CPT: -5%; uPA generation: 4%

Results for CCc1nc2ccccc2c(C(=O)OCC(=O)Nc2cccc(S(=O)(=O)N3CCOCC3)c2)c1C ?
DT40 TDP1 no CPT: 18µM*; IL-1B inflam inh: -78*; HT1080NT lethal: inconclusive; HT1080 IDH1KD tx: inconclusive; DT40 TDP1 CPT: 16µM*

How did CSc1nc2nc(Cl)c(Cl)nc2[nH]1 do in these assays?
DT40 TDP1 no CPT: inconclusive; IL-1B inflam inh: 22; HT1080NT lethal: -3%; HT1080 IDH1KD tx: -29%; DT40 TDP1 CPT: inconclusive

Results for O=C(NCCOc1ccccc1Cl)c1cccc2c1C(=O)c1ccc(Cl)cc1S2(=O)=O ?
DT40 TDP1 no CPT: 16µM*; IL-1B inflam inh: -30; HT1080NT lethal: 7%; HT1080 IDH1KD tx: 7%; DT40 TDP1 CPT: 23µM*; uPA generation: 9%

What do the screens show for `Cc1cccc(C(=O)Nc2nnc(SCc3cc(=O)n4cccc(C)c4n3)s2)c1`?
DT40 TDP1 no CPT: 2%; DT40 TDP1 CPT: 6%

Results for C=CC[C@@H](CC(=O)N[C@@H](CO)Cc1ccccc1)C(=O)N[C@@H](COC(=O)[C@H](CC=C)CC(=O)OC(C)(C)C)Cc1c[nH]c2ccccc12 ?
DT40 TDP1 no CPT: 21µM*; IL-1B inflam inh: -19; HT1080NT lethal: -19%; HT1080 IDH1KD tx: -22%; DT40 TDP1 CPT: inconclusive; uPA generation: -17%

What do the screens show for `O=C(Nc1ccccc1Br)N1CCN2CCCCC2C1` (configuration not stated)?
DT40 TDP1 no CPT: 11%; DT40 TDP1 CPT: -22%

Results for CCOC(=O)C1=C(C)NC2=C(C(=O)c3ccccc32)C1c1cccc2ccccc12 (configuration not stated) ?
DT40 TDP1 no CPT: 12µM*; IL-1B inflam inh: -12; HT1080NT lethal: -14%; HT1080 IDH1KD tx: 0%; DT40 TDP1 CPT: inconclusive; uPA generation: -1%

What do the screens show for `CCN(CC)CCNC(=O)c1ccc(Cn2c(SCc3ccccc3)nc3cccnc32)cc1`?
DT40 TDP1 no CPT: -26%; DT40 TDP1 CPT: -23%
